Only some compounds are listed: those with a hit (about 19% of all), similar ones and a draw of the others.
SW480 rereplic = inducers of DNA re-replication in SW480 colon cancer cells | SW480 DNA re-replication, Hoechst DNA content imaging, 48 h | Potency, µM (series often up to 46.1 µM), inactives show at the top dose re-replication activation, usual class: activators | 1.8% of 340,000 active | AID 624297; further: potency means the concentration at half of the fitted maximal effect; % of control where 0% means no effect; nearly all actives have a fitted effect of over 55% in size
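Cells (250 per well) received 23 nL compound or DMSO by pin tool and were kept 48 hr at 37 C, 5% CO2. Nuclei were then stained with Hoechst for 40 min and scanned for DNA content.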
TDP1 cell noCPT = qHTS for Inhibitors of human tyrosyl-DNA phosphodiesterase 1 (TDP1): qHTS in cells in absence of CPT | 15% of 420,000 active | DT40 Tdp1-/- hTDP1 cells, no CPT, ATP luminescence, 48 h | Potency, µM (doses to about 46.2 µM), inactives show at the top dose activity change, negative = growth inhibition, hits mostly inhibitors; further: potency means the concentration at half of the fitted maximal effect; on the % scale 0 is the no-effect control and ±100 the full control effect; nearly all actives have a fitted effect of over 55% in size
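Readout: luminescence from CellTiter-Glo after 30 min in the dark at RT. Cells: DT40 Tdp1-/- with stable hTDP1, 400/well. Exposure: compounds alone, ≥48 hr, 37 °C.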
BCR signal inh = blocks chronic active B-cell receptor signaling. ABC-DLBCL IkBa-CBG/CBR reporter, luminescence ratio, 4 h. Potency, µM (doses to about 46.1 µM), for the others: at the top dose activity change, negative = inhibition, usual class: inhibitors. 0.05% of 340,000 active; active means well fitted inhibition curve with a large enough effect in the signal ratio, with a control signal flat, not every such curve was filed as active; inconclusive means small, poorly fitted or top-dose-only effect, or effect the other way, or a change in a side signal; the % refers to the signal ratio;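 further: potency means the concentration at half of the fitted maximal effect; plate controls were basal doxycycline-induced cells for no effect and cells given 10 µM MG132 for full effect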
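TMD8 human ABC-DLBCL cells with doxycycline-inducible IκBα–green luciferase fusion and unfused red luciferase, in 0.5% FBS medium; compounds up to 46 uM, 4 h at 37C. Green/red luminescence ratio, filter-overlap corrected, fitted to concentration-response curves.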
IL-1B inflam inh = inflammasome signaling inhibition, IL-1 beta readout. THP-1 LPS/ATP IL-1B secretion, AlphaLISA, 16 h; active compounds read low. 4.7% of 360,000 active. activity change, % at 57.5 µM; in the data active means activity change below about -50%; inconclusive means mostly about -30% to -49%; further: on the % scale 0 is the no-effect control and ±100 the full control effect
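Secreted IL-1B measured by AlphaLISA bead assay after 16 h compound exposure of THP-1 cells; compounds (final up to 57.5 uM) added 1 h before LPS (250 ng/mL) and ATP (1.25 mM) stimulation; lower signal means less secretion.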
TDP1 cell CPT = DT40-hTDP1 cell growth loss with CPT; Potency, µM (highest dose often 46.2 µM), for inactives: top-dose activity change, negative = growth inhibition, usual class: inhibitors; 12% of 420,000 active; AID 686979; chicken DT40 Tdp1-/-;hTDP1 cells + 20 nM CPT, ATP luminescence, 48 h; further: potency means the concentration at half of the fitted maximal effect; on the % scale 0 is the no-effect control and ±100 the full control effect; nearly all actives have a fitted effect of over 55% in size
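Cell growth measured by CellTiter-Glo luminescence after a minimum 48 h, 37 C compound exposure with 20 nM CPT in Tdp1-knockout DT40 cells stably expressing hTDP1, seeded 400/well; qHTS titration format.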
MCF10A rerep = DNA re-replication induction in MCF 10a cells; MCF 10A DNA re-replication, Hoechst nuclear intensity, 48 h; Potency, µM (series often up to 46.1 µM), inactives show at the highest dose activity, positive = re-replication, actives largely listed as activators; 2.9% of 350,000 active; further: potency means the concentration at half of the fitted maximal effect; % of control where 0% means no effect; nearly all actives have a fitted effect of over 50% in size
An asterisk follows results filed as active; ? = inconclusive; / = not tested or not shown; [ ] = dose if it differs, or a comment. Unless noted, the call rests on the fitted dose curve; in most records, active means well fitted curve in the direction sought with a large enough effect; inconclusive means small, poorly fitted or top-dose-only effect, or another doubt; inactive means no such curve, though single readings can be large; an effect the other way counts as inactive or inconclusive.

SMILES	SW480 rereplic	TDP1 cell noCPT	BCR signal inh	IL-1B inflam inh	TDP1 cell CPT	MCF10A rerep
O=c1c(-c2cccc(Cl)c2)nc2cncnc2n1-c1ccccc1	/	2%	/	/	8%	/
CN(C)c1ccc(-c2ccnc3c2CC(C)(C(=O)Nc2cccc(C(F)(F)F)c2)O3)cc1 (stereo not drawn)	/	?	/	-18	-60%	/
CCOc1cc(CN2CCN(S(=O)(=O)c3ccc(C)cc3)CC2)ccc1OC	/	16µM*	/	/	?	/
Cc1ccccc1OCC(=O)Nc1ccc(C(N)=O)cc1	-6%	6%	-15%	-5	3%	1%
O=C(O)C1CCC(Cn2c(SCc3cc(=O)n4cc(Cl)ccc4n3)nc3ccsc3c2=O)CC1 (stereo not drawn)	-48%	?	15%	-5	?	-9%
COC(=O)[C@]1(Cc2ccccc2)N[C@H](c2ccc(SC3CCCCC3)c(OC)c2)[C@@H]2C(=O)N(C)C(=O)[C@@H]21	?	?	?	-10	?	20%
Cc1cc(=O)n(Cc2cccc(F)c2)c2c1c(C)nn2-c1cccc(F)c1	/	-1%	/	/	-13%	/
COc1ccc2oc(=Nc3cccc(F)c3)c(C(N)=O)cc2c1	-2%	?	3%	2	-12%	4%
Cc1ccc2nc(/C(C#N)=C\c3ccc(N4CCCCC4)c([N+](=O)[O-])c3)[nH]c2c1	5%	10µM*	/	?	21µM*	2%
Cc1ccc2c(C(=O)CCl)c(C)[nH]c2c1	?	2.6µM*	?	-98*	3.7µM*	18µM*
COc1ccccc1N1CCN(CCCCNC(=O)c2ccc3ccccc3c2)CC1	4%	21µM*	-11%	0	?	-11%
COc1ccc(S(=O)Cc2ccc(C(=O)NCc3cccc(OC)c3)o2)cc1 (stereo not drawn)	?	0%	?	-10	-26%	-3%
COC(=O)C1=C(C)N(CC2CC2)C(=O)N[C@H]1c1ccc(Br)cc1	-1%	?	7%	-16	23µM*	-1%
Cc1ccc2cccc(OCCOCCOc3ccccc3Br)c2n1	?	21µM*	-5%	-3	?	13%
CCOc1ccc(NC(=O)C2CC(=O)NC(=Nc3ccc(Cl)c(Cl)c3)S2)cc1 (stereo not drawn)	/	-1%	/	/	-16%	/
O=C(CSc1c2c(nc3cc(Cl)ccc13)CCCC2)N1CCN(c2ccccc2)CC1	/	5.8µM*	/	/	7.3µM*	/
COc1ccccc1/C=C1\Cc2ccccc2C1=O	2%	?	?	15	?	40%
C[C@@H]1CN([C@H](C)CO)C(=O)CCCn2nncc2CO[C@@H]1CN(C)C(=O)Nc1cccc2ccccc12	/	-29%	/	10	5%	/
COc1ccc(NC(=O)CN(C)C(=O)c2cccc(S(=O)(=O)N3CCCc4ccccc43)c2)cc1	10%	-22%	?	9	10µM*	0%
O=c1[nH][nH]c2c1[C@H](c1ccc(Cl)cc1)O[C@H](C1CC1)C2	/	-26%	/	-20	?	/
COc1cccc(CNC(=O)CCn2c(=O)c3cccn3c3ccc(F)cc32)c1OC	/	23µM*	/	/	?	/
CCOc1ccc(S(=O)(=O)N2CCN(C(=O)CN3C(=O)NC(C)(C)C3=O)CC2)cc1	-27%	16%	10%	14	-13%	-9%
CC(C)N1CCN(C(=O)c2ccc([N+](=O)[O-])cc2)CC1	-15%	1%	/	-2	5%	-3%
CN(CCCS(=O)(=O)[O-])c1ccc(/C=C/c2ccc3ccccc3[n+]2C)cc1	-5%	?	1%	10	-15%	-2%
CCCCN(C)CCCNC(=O)Cn1ncc2c3ccccc3n(Cc3ccccc3F)c2c1=O	/	13µM*	/	/	13µM*	/
SMILES	SW480 rereplic	TDP1 cell noCPT	BCR signal inh	IL-1B inflam inh	TDP1 cell CPT	MCF10A rerep
CC(=O)Oc1ccc(N2C(=O)C3C(C2=O)C(C(=O)c2ccc(Cl)cc2)N2CCCC32)cc1 (stereo not drawn)	4.6µM*	18µM*	-5%	-101*	?	18µM*
O=C(NC1CCN(C(=O)Nc2ccccc2Cl)CC1)c1cccc(F)c1	-24%	?	-2%	13	?	5%
NC(=O)CC(NC(=O)c1cccc(Br)c1)c1ccc(N2CCCCCC2)c([N+](=O)[O-])c1 (stereo not drawn)	3%	6.5µM*	?	6	5.8µM*	4%
Nc1nonc1-n1nnc(C(=O)N/N=C/c2ccc3c(c2)OCO3)c1CSc1ccccc1	-1%	10%	-7%	3	2%	0%
COc1ccc(NC(=O)C2(C)CCN2Cc2cccc(OC)c2F)cc1OC (stereo not drawn)	/	13µM*	/	?	23µM*	/
CCC(C)(C)n1nnnc1CN(Cc1cccs1)Cc1cc2cc(OC)ccc2[nH]c1=O	-2%	?	-13%	-9	?	?
CC(=O)N1CCN(c2ccc(NCc3ccc4c(c3)OCO4)cc2)CC1	-3%	-15%	-4%	-4	-27%	-8%
CC(=O)c1ccc(N2CCN(S(=O)(=O)c3csc(C(N)=O)c3)CC2)cc1	0%	6%	-1%	30	-2%	1%
O=C(NCCO)C(=O)NCC(c1ccc2c(c1)OCO2)N1CCOCC1 (stereo not drawn)	/	-3%	/	/	-3%	/
COC(=O)Cc1ccc(NC(=S)NCCSc2ccc(Cl)cc2)cc1	3%	21µM*	2%	-57*	?	?
CCCNC(=O)c1cc(C2CCCCN2S(=O)(=O)c2ccc(OC)cc2)on1 (stereo not drawn)	/	?	/	2	-38%	/
CCOC(=O)C1CCCN(CC(=O)Nc2c(C(=O)OC)[nH]c3ccc(C)cc23)C1 (stereo not drawn)	13%	23µM*	-8%	59	?	16%
Cc1cc(C)c(NC(=O)CSc2n[nH]c(-c3ccccc3Cl)n2)c(C)c1	/	6.5µM*	/	/	?	/
COc1ccc(NC(=O)c2c(NCc3sccc3C)sc3c2CCCC3)c(OC)c1	/	13µM*	?	/	21µM*	/
CCN1C(=O)c2ccccc2S(=O)c2ccc(C(=O)N3CCCCCC3)cc21 (stereo not drawn)	1%	?	?	-3	?	2%
CC1CCc2c(c3ccccc3n2C(=O)CCl)C1 (stereo not drawn)	6%	?	?	-60*	?	18µM*

Source: PubChem (National Center for Advancing Translational Sciences (NCATS))
